# Bioassay records (PubChem BioAssay)
# USP1 inh: USP1/UAF1 (human) deubiquitinase inhibition. recombinant USP1/UAF1, Ub-Rhodamine cleavage fluorescence. Potency, µM (series often up to 57.1 µM), for the others: at the highest dose activity change, negative = inhibition, hits mostly inhibitors. hit rate 0.23% among 390,000. AID 743255; note: potency is the fitted concentration of half-maximal effect; nearly all actives have a fitted effect of over 60% in size
#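 USP1/UAF1 complex (1 nM) preincubated 15 min at room temperature with compound, then Ub-Rho substrate (150 nM final) added. Kinetic fluorescence at 480/540 nm over 6 reads at 60 s intervals; 50 mM HEPES pH 7.8, 0.5 mM EDTA, 0.1 mg/ml BSA, 1 mM TCEP, 0.01% Tween-20.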
# PLK1 PBD inh: blocks phosphopeptide binding to human PLK1 polo-box domain; P53350; Plk1 PBD binding of FITC phosphopeptide, fluorescence polarization; Potency, µM, inactives show max response, negative = inhibition, hits mostly inhibitors; hit rate 2.8% among 360,000; note: potency is the fitted concentration of half-maximal effect; series mostly up to about 57 µM; nearly all actives have a fitted effect of over 65% in size
# WRN helicase inh: inhibitors of human WRN helicase; Potency, µM (series often up to 114 µM), for the others: top-dose activity change, negative = inhibition, most hits filed as inhibitors; WRN helicase unwinding, fluorescent forked duplex, kinetic; hit rate 0.46% among 360,000; Q14191; note: potency is the fitted concentration of half-maximal effect; nearly all actives have a fitted effect of over 55% in size
#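 Kinetic fluorescence helicase assay: unwinding of a quenched forked DNA duplex (100 nM final) with 2 mM ATP final raises red fluorescence (525/598 nm). Compounds sat 15 min at room temperature with 20 nM WRN beforehand.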
# PI5P4Ka inh: PI5P4K alpha (human) kinase inhibition; P48426; PI5P4Kalpha enzyme, ADP-Glo luminescence, 60 min; active compounds read low; max response, %; hit rate 1.2% among 330,000; AID 652105; active = max response of -50% or lower; inconclusive = between -30% and -50%; inactive = -30% or higher; note: value at the top dose of about 77 µM
#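 ADP-Glo luminescence end-point after a 60 min room-temperature kinase reaction. PI5P4Kalpha and substrate in HEPES pH 7.4 buffer with EGTA, 0.1% CHAPS and 5% DMSO; ATP at 5 microM final.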
# USP2a inh: inhibitors of human ubiquitin-specific protease USP2a; USP2 core, Ub-CHOP2 coupled fluorogenic reporter, 485/531; hit rate 0.01% among 330,000; O75604; Potency, µM (series often up to 38.3 µM), for inactives: top-dose activity change, negative = inhibition, actives largely listed as inhibitors;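 note: potency is the fitted concentration of half-maximal effect; plate controls were DMSO wells for no effect and full inhibition by NEM control for full effect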
#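 Cell-free coupled assay: 10nM USP2 core preincubated 30min RT with compound in Tris-HCl pH 8.0/CaCl2/CHAPS buffer, then 25nM Ub-CHOP2 and 25nM reporter substrate; fluorescence (Ex 485/Em 531) read after 60min RT, normalized to NEM inhibition, concentration-response curves fitted.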
# Active calls of the source: *; ? = inconclusive; nt = not tested or not shown; [ ] = another dose, or the depositor's remark. Shown are actives, neighbours in structure and some others; about 3.3% of the full set was active somewhere. Unless noted, calls come from the whole dose curve; as a rule, active = well fitted curve in the direction sought with a large enough effect; inconclusive = small, poorly fitted or top-dose-only effect, or another doubt; inactive = no such curve, though single readings can be large; an effect the other way counts as inactive or inconclusive. Unless noted, % is set by controls: 0 for no effect and ±100 for the full control effect.
SMILES,USP1 inh,PLK1 PBD inh,WRN helicase inh,PI5P4Ka inh,USP2a inh
CC1(C)SC(=Nc2ccccc2)N(S(=O)(=O)c2ccccc2)C1=O,-13%,1%,8%,-2,-1%
O=C(NCc1ccc(Cl)cc1)c1ccc2nc[nH]c2c1,-10%,30µM*,8%,-8,2%
CCOc1ccccc1-n1c(N)c(C(N)=O)sc1=S,3%,?,-2%,nt,3%
CC(C)=CC(=O)Nc1ccc(S(=O)(=O)Nc2onc(C)c2C)cc1,-20%,-7%,-16%,1,0%
CCSc1nc(=S)cc(C)[nH]1,-14%,27µM*,9%,?,-3%
O=C(NCc1ccco1)c1cc2cc(Br)ccc2o1,-17%,11µM*,6%,-20,0%
CC(=O)Nc1ccc(S(=O)(=O)N2CCN(C(=O)C3COc4ccccc4O3)CC2)cc1 (centres undefined),-14%,-2%,-1%,-5,0%
Cc1cccc(NC(=O)CN2C(=O)CCc3ccccc32)c1C,-1%,nt,nt,nt,nt
CCc1nnc(NC(=O)c2ccc(S(=O)(=O)N3CCc4ccccc4C3)cc2)s1,-8%,30µM*,-36%,-9,3%
COc1cc(C(=O)Nc2ccc3oc(-c4ccccc4)nc3c2)cc(OC)c1OC,-20%,nt,nt,nt,nt
COC(=O)[C@H](CO)NS(=O)(=O)c1ccc(C)cc1,-18%,-1%,0%,-2,-3%
Oc1ccc(Nc2nc(-c3ccc4ccccc4c3)cs2)cc1,nt,nt,nt,nt,-10%
O=C1CN(c2ccccc2)C(=S)N1C(=O)c1ccccc1,-24%,27µM*,-14%[57.1 µM],1,-1%
Cc1ccc(C2CC(c3ccc(F)cc3)Nc3nc(N)nn32)cc1 (centres undefined),-15%,27µM*,2%,1,3%
CCCC(=O)Nc1sc(C)c(C)c1C#N,-20%,21µM*,-7%,2,1%
CCN(CC)CCCN1C=C2C(=O)C(C)(OC(=O)CCC(=O)OC)C(=O)C(Br)=C2C=C1c1ccc(OC)cc1 (centres undefined),?,?,-6%,-30,nt
COC(=O)Cc1sc(-c2ccccn2)nc1-c1ccccc1,-13%,4.7µM*,7%,?,4%
NS(=O)(=O)c1ccc(CCNC(=O)c2ccc(C(=O)c3ccccc3)cc2)cc1,-1%,-9%,-31%,4,-2%
CN(C)CCC(=O)c1cccc(Br)c1,-15%,9.5µM*,-22%,1,2%
O=C(NC1CCCCC1)c1ccc2c(c1)N(Cc1ccccc1Cl)C(=O)c1ccccc1S2,-21%,nt,nt,nt,nt
Cc1ccc(C)c(NC(=O)CSc2c3c(nc4ccc(Cl)cc24)CCCC3)c1,-12%,nt,nt,nt,nt
O=C(Sc1nnc(-c2ccccc2)o1)N1c2ccccc2Sc2ccccc21,-25%,67µM*,-10%,-7,0%
CCOC(=O)COc1ccc2c(C)cc(=O)oc2c1C(=O)c1ccccc1,-9%,21µM*,-5%[57.1 µM],14,0%
CC1CCN(c2ccc3nnc(CCC(=O)Nc4cccc(F)c4)n3n2)CC1,-12%,27µM*,0%,-5,-1%
CCCNC(=O)c1nc(C)n(-c2cc(Cl)cc(Cl)c2)n1,-10%,-22%,18%,-6,-1%
SMILES,USP1 inh,PLK1 PBD inh,WRN helicase inh,PI5P4Ka inh,USP2a inh
CCn1c(=O)c(C(=O)Nc2ccc(C(C)=O)cc2)nc2ccccc21,-23%,nt,nt,nt,nt
COc1ccc(NC(=O)C2CCCN(S(=O)(=O)c3ccc4c(c3)CCCC(=O)N4)C2)cc1OC (centres undefined),-23%,nt,nt,nt,nt
COc1ccc(-c2cc(C(=O)Nc3ccc(S(=O)(=O)Nc4ncccn4)cc3)c3ccccc3n2)cc1,-6%,-14%,2%,-8,2%
COc1ccc(NC(=O)c2cc3ccccc3cc2OC)cc1,-9%,30µM*,-14%,-3,0%
Cc1ccc(NC(=O)N2CCN(c3nnc(C)c4c(C)n(-c5ccc(Cl)cc5)nc34)CC2)c(C)c1,-19%,nt,nt,nt,nt
O=C1NC(=Nc2ccccc2)S/C1=C\c1ccccc1,-16%,4%,-4%,-8,-1%
Cc1cc2nc(CSc3ccccc3)cc(=O)n2[nH]1,-12%,21µM*,-32%,-5,-3%
CCOc1ccc(C(=O)Nc2ccc3oc(-c4cccc5ccccc45)nc3c2)cc1,-4%,nt,nt,nt,nt
O=C(/C=C/c1ccc([N+](=O)[O-])cc1)NCCc1ccccc1,-26%,17µM*,-3%,-29,2%
O=c1[nH]c(COc2ccccc2)nc2ccccc12,-2%,-1%,1%,-1,-12%
O=C(Nc1nc(-c2ccc(F)cc2)cs1)c1cccnc1,-16%,0%,5%,-7,0%
CCCN(C(=O)Cn1ncc2c1-c1ccccc1OC2)c1cccc(C)c1,-3%,nt,nt,nt,nt
CN(C)c1ccc(CNS(=O)(=O)c2csc(C(N)=O)c2)cc1,?,0%,-6%,3,-3%
CCCCCCC=C1CCC(CN2CCCC2)C1=O (centres undefined),nt,3.4µM*,-9%[57.1 µM],-29,nt
COc1cccc(CCNC(=O)c2ccc(Cn3c(SCc4ccccc4)nc4cccnc43)cc2)c1,-10%,nt,nt,nt,nt
O=C(Cc1ccccc1)NCCc1csc2nc(-c3ccc(Cl)cc3)nn12,-15%,nt,nt,nt,nt
O=C1Nc2cc(Cl)cnc2N2CCCC12 (centres undefined),?,30µM*,12%,?,9%
COCCN(C(=O)c1cc(-c2ccco2)nc2ccccc12)c1c(N)n(Cc2ccccc2)c(=O)[nH]c1=O,-6%,?,?,-84*,7%
Cc1cccc(CNC(=O)c2cccc(NC(=O)N3CCSc4ncccc43)c2)c1,-10%,nt,nt,nt,nt
CCO[C@H]1OC(C(=O)NCc2ccccc2)=C[C@@H](c2ccc(Br)cc2)[C@@H]1CCCO,-32%,0%,-4%,2,0%
CCn1nc(C)c(CNC(=O)c2cc(COc3ccccc3SC)on2)c1C,-17%,0%,18%,-13,1%
CCOc1ccc(-c2cc3c(=O)n(CC(=O)Nc4c(C)cccc4C)ccn3n2)cc1,-27%,nt,nt,nt,nt
CC(=O)C1=C(C)NC(SCC(=O)c2ccccc2)=C(C#N)C1c1ccco1 (centres undefined),nt,nt,nt,nt,-2%
COc1ccc(NC(=O)CN(C)C(=O)/C=C/c2ccc(S(=O)(=O)N3CCCCCC3)cc2)cc1,-6%,-9%,6%,-13,0%
CC(=O)Nc1ccc(SCCN2CC[C@@H](C)CCC2=O)cc1,-28%,27µM*,8%,2,1%
CCOC(=O)c1c(C)oc2c1cc(NS(=O)(=O)c1ccc(C(=O)O)cc1)c1ccccc12,?,27µM*,-36%,?,0%
Cc1cc(=O)cc(C)n1-c1ccc2c(c1)nc(C)n2-c1ccccc1,3%,-4%,-12%,nt,1%
COc1cccc(CNC(=O)c2sc3ncccc3c2-n2c(C)ccc2C)c1OC,-5%,nt,nt,nt,nt
N#CC(=C1Nc2ccccc2N1)S(=O)(=O)c1ccccc1,4%,3.4µM*,?,?,4%
